PLK1 PBD block: qHTS for Inhibitors of PLK1-PDB (polo-like kinase 1 - polo-box domain): Primary Screen | Serine/threonine-protein kinase PLK1 (Homo sapiens), P53350 | Plk1 PBD binding of FITC phosphopeptide, fluorescence polarization | Potency, µM, without a hit: max response, negative = inhibition, hits mostly inhibitors | 360,000 compounds, 2.8% hits | AID 720504, 2013; note: series mostly up to about 57 µM; % is set by controls: 0 for no effect and ±100 for the full control effect; nearly all actives have a fitted effect of over 65% in size
BAZ2B block: qHTS Assay for Inhibitors of BAZ2B; AID 504333, 2011; Bromodomain adjacent to zinc finger domain protein 2B (Homo sapiens), Q9UIF8; 360,000 compounds, 4.4% hits; AlphaScreen BAZ2B-H3K14Ac peptide displacement; Potency, µM (highest dose often 114 µM), inactives show at the top dose activity change, negative = inhibition, hits mostly inhibitors; note: % is set by controls: 0 for no effect and ±100 for the full control effect; nearly all actives have a fitted effect of over 60% in size
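AlphaScreen displacement of biotin-H3(5-23)K14Ac peptide (50 nM final) from BAZ2B (50 nM final) in PBS pH 7.4, 0.01% Tween-20; complex preformed 30 min RT, then compounds (top 110 uM) 30 min RT, beads 20 min dark.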
JMJD2A Tudor: qHTS Assay for Inhibitors of JMJD2A-Tudor Domain; 390,000 compounds, 4.4% hits; Lysine-specific demethylase 4A (Homo sapiens), O75164; AlphaScreen JMJD2A-Tudor / H3K4me3 peptide binding; AID 504339, 2011; Potency, µM (top dose mostly 114 µM), without a hit: at the top dose activity change, negative = inhibition, actives largely listed as inhibitors; note: % is set by controls: 0 for no effect and ±100 for the full control effect; nearly all actives have a fitted effect of over 50% in size
HP1b binding inh: HTS for Inhibitors of HP1-beta Chromodomain Interactions with Methylated Histone Tails. 390,000 compounds, 0.56% hits. AID 540317, 2011. Potency, µM (top dose mostly 114 µM), inactives show top-dose activity change, negative = inhibition, actives largely listed as inhibitors. AlphaScreen HP1-beta / biotin-H3K9me3 peptide binding; note: nearly all actives have a fitted effect of over 70% in size
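HP1-beta protein (50 nM final) preincubated 30 min at room temperature with biotinylated H3(1-18)K9me3 peptide (50 nM) in PBS pH 7.4, 0.01% Tween-20, then compound added for 30 min. AlphaScreen streptavidin donor/nickel chelate acceptor beads (10 ug/mL final), 30 min dark, luminescence read.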
G9a block: qHTS Assay for Inhibitors of Histone Lysine Methyltransferase G9a. G9a H3K9 monomethylation, AlphaScreen, 2 h. Potency, µM (highest dose often 102 µM), for the others: top-dose activity, negative = inhibition, actives largely listed as inhibitors. 350,000 compounds, 8.8% hits; note: % is set by controls: 0 for no effect and ±100 for the full control effect; nearly all actives have a fitted effect of over 75% in size
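Using a bead-based AlphaScreen, monomethylated H3K9 product from 2 h room-temperature reactions (G9a 20 nM, peptide 500 nM, SAM 20 uM) was detected with 0.5 ug/mL rabbit anti-H3K9me1 antibody.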
Sfp inh: qHTS Assay for Inhibitors of Bacillus subtilis Sfp phosphopantetheinyl transferase (PPTase); 4'-phosphopantetheinyl transferase ffp (Bacillus subtilis), Q9F4F7; 310,000 compounds, 3.5% hits; Biochemical Sfp PPTase activity, qHTS; AID 1490, 2009; Potency, µM, inactives show largest response in the series, negative = inhibition, actives largely listed as inhibitors;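 note: the enzyme is Sfp with the accession as filed and its product quenches rhodamine fluorescence; 0% = enzyme reaction without inhibitor and -100% = no enzyme wells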
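Compounds were incubated with enzyme (final 15 nM) for 15 min at room temperature before substrate addition started the reaction. Fluorescence at 525 nm excitation, 598 nm emission was recorded immediately and after 30 minutes.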
Numbers without * were called inactive; ? = inconclusive; nt = not tested or not shown; [ ] = remark or other dose. In the library only some 12% were active in any assay of this set; here they are far more common. Calls come from the whole dose curve; as a rule, active = well fitted curve in the direction sought with a large enough effect; inconclusive = small, poorly fitted or top-dose-only effect, or another doubt; inactive = no such curve, though single readings can be large; an effect the other way counts as inactive or inconclusive. Potency is the fitted concentration of half-maximal effect.

SMILES	PLK1 PBD block	BAZ2B block	JMJD2A Tudor	HP1b binding inh	G9a block	Sfp inh
CCN(CC)Cc1c(C(=O)N/N=C(\C)c2ccncc2)nnn1-c1nonc1N	-20%	-19%	-11%	40%	15%	10%
O=C(Cc1ccccc1)Nc1nc(-c2cccs2)cs1	-6%	11%	-4%	30%	?	-6%
O=C(Nc1ccccc1)[C@@H]1CC=C[C@@H]2CCN(Cc3ccc(Cl)c(Cl)c3)C(=O)[C@@H]21	4%	nt	-6%	30%	nt	nt
COc1ccc(C(=O)/C=C/C(=O)N(Cc2ccccc2)C(C(=O)NC2CCCCC2)c2ccncc2)c(O)c1 (stereo not given)	-5%	?	-30%	15%	4%[59 µM]	-2%
Oc1c(Br)cc(C=Nc2ccc3nc(-c4ccccc4)[nH]c3c2)c(O)c1Br	-30%	40µM*	?	-16%	28µM*	56µM*
O=C(COc1coc(CN2CCc3ccccc3C2)cc1=O)N1CCOCC1	-11%	0%	-4%	38%	45µM*	nt
C#Cc1ccc(NC(=O)C2(C)CCN2C(=O)C2(c3ccccc3)CCCC2)cc1 (stereo not given)	4%	nt	nt	nt	nt	nt
Cc1cccc(NS(=O)(=O)c2ccc(Cl)c(C(=O)Nc3ccccc3C)c2)c1	nt	-10%	-9%	41%	-6%[59 µM]	nt
CN(C(=O)CSc1nnc(COc2ccccc2F)n1N)C1CCS(=O)(=O)C1 (stereo not given)	-6%	0%	-13%	-9%	20µM*	nt
O/C(=C\c1nc2ccccc2nc1/C=C(\O)c1ccccc1)c1ccccc1	?	4.5µM*	?	-16%	?	40µM*
COc1ccc(Cc2nnc(N)s2)cc1OC	?	-1%	-16%	-20%	7.9µM*	22µM*
Cc1[nH]c2ccccc2c1N=Nc1cc(C(=O)O)cc(C(=O)O)c1	-9%	?	-21%	-11%	35µM*	-1%
COc1ccc(CSc2nc3ccncc3n2CC(=O)Nc2cc(C)cc(C)c2)cc1	nt	-3%	-34%	26%	?	nt
CCCCCSc1nncc(=O)[nH]1	-9%	4%	-11%	27%	?	-8%
COc1ccc(C(=O)/C(=C/c2cccs2)c2nc3ccccc3o2)cc1	27µM*	-33%	45µM*	?	?	-6%
